Assay outcomes (PubChem BioAssay)
VP16 counter: VP16 counterscreen qHTS for inhibitors of ROR gamma transcriptional activity | Drosophila S2 Gal4-VP16 UAS-luciferase, luminescence, 20 h | Potency, µM (titrated, usually from 53.6 µM), inactives show at the highest dose activity, negative = inhibition, most hits filed as inhibitors | 310,000 compounds, 3.5% hits | AID 2546, 2010;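 further: Gal4-VP16 expression switched on by copper sulfate through the metallothionein promoter; nearly all actives have a fitted effect of over 50% in size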
KinaseGlo FLuc: Counterscreen for Luciferase (Kinase-Glo TM) Inhibition; Kinase-Glo luciferase, ATP luminescence, 8 min; Potency, µM (series often up to 38.3 µM), inactives show top-dose activity change, negative = inhibition, hits mostly inhibitors; AID 1379, 2008; 200,000 compounds, 0.28% hits; Luciferin 4-monooxygenase (Photuris pensylvanica), Q27757; further: nearly all actives have a fitted effect of over 60% in size
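Light output from Kinase-Glo luciferase with luciferin and 10 uM ATP in 50 mM imidazole pH 7.2, KCl, MgCl2, Tween 20, BSA; compound pin-delivered, 8-min ambient incubation, then luminescence read.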
RORg inh: qHTS for inhibitors of ROR gamma transcriptional activity | Nuclear receptor ROR-gamma (Mus musculus), P51450 | Drosophila S2 Gal4-RORgamma UAS-luciferase reporter, 20 h | Potency, µM (top dose mostly 53.6 µM), without a hit: at the top dose activity change, negative = inhibition, hits mostly inhibitors | 310,000 compounds, 5.4% hits | AID 2551, 2010; further: nearly all actives have a fitted effect of over 60% in size
Target sequence (P51450 whole entry, looked up, the tested form may be a part): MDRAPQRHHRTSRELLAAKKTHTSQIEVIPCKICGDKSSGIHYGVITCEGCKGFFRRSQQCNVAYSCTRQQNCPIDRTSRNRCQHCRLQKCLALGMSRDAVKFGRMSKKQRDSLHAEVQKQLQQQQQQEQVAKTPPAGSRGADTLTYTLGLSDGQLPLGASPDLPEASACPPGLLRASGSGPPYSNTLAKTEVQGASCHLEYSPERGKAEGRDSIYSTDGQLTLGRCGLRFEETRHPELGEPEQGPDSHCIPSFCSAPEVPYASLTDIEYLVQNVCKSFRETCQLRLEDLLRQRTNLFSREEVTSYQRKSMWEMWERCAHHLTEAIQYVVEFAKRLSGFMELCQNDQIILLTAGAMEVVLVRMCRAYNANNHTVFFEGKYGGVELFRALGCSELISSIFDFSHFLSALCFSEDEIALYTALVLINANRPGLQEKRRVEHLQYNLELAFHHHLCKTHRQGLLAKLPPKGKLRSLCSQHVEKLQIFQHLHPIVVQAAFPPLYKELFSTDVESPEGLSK
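Stable Schneider cell line, Gal4 DNA-binding domain fused to ROR gamma, UAS-luciferase. Cmpd 1 hr RT → CuSO4 700 uM final → 20 hr RT → luciferase reagent 10 min → luminescence.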
* hit, by the source's call; u = inconclusive; x = no result shown; ! = not confirmed by another sample; [ ] = remark or other dose. Shown are actives, neighbours in structure and some others; about 6.2% of the full set was active somewhere. The call rests on the fitted dose curve; in most records, active means well fitted curve in the direction sought with a large enough effect; inconclusive means small, poorly fitted or top-dose-only effect, or another doubt; inactive means no such curve, though single readings can be large; an effect the other way counts as inactive or inconclusive. On the % scale 0 is the no-effect control and ±100 the full control effect; potency means the concentration at half of the fitted maximal effect.

SMILES | VP16 counter | KinaseGlo FLuc | RORg inh
CO[C@@H]([CH2][Hg])CN1C(=O)c2ccccc2S1(=O)=O.Cn1c(=O)c2nc[nH]c2n(C)c1=O | x | 0.8%[7.66 µM] | x
C=CCOC(C)=O | 2.6% | x | 9.4%
c1ccc2c(c1)c1cc[n+]2CCCCC[n+]2ccc(c3ccccc32)NCCCCCN1 | -12.1% | x | -31.4%
CSc1ccc(C(=O)C2CCCN(Cc3cnc(SC)nc3)C2)cc1 (configuration not stated) | -2.7% | -2.5% | 39.5%
O=c1[nH]c(=S)n(Cc2ccc(F)cc2)c(O)c1C=NCC1CCCO1 (configuration not stated) | -3.6% | 3.0% | 26.1%
Nc1ncnc2c1ncn2[C@@H]1O[C@H](COP(=O)(O)CP(=O)(O)OP(=O)(O)O)[C@H](O)[C@H]1O | x | -13.5% | x
COC(=O)[C@@H]1C[C@H]2CC[C@H](O)C[C@H]2N1CC1CC1 | 9.9% | 2.1% | 4.7%
S=c1[nH]nc(-c2ccco2)n1/N=C/c1cccs1 | u | 4.4% | -27.2%
COc1cc2c3cc1Oc1c(O)c(OC)cc4c1[C@@H](Cc1ccc(cc1)Oc1cc(ccc1O)C[C@H]3N(C)CC2)N(C)CC4 | x | -5.6%[7.66 µM] | x
COc1ccc(CC(=O)NC(=S)NNC(=O)COc2c(C)cccc2C)cc1 | -22.3% | -4.4% | 12.6µM*
CC(=O)OC[C@]12C[C@H](OC(=O)CC(C)C)C(C)=C[C@H]1O[C@H]1[C@H](O)[C@@H](OC(C)=O)[C@@]2(C)[C@]12CO2 | -89.9% | -2.5% | 0.0251µM*
CC1CC(=O)O1 (configuration not stated) | -3.6% | x | -5.9%
COc1c(C)cc(C(=O)C2CCCN(Cc3cccc(C)n3)C2)cc1C (configuration not stated) | 12.6µM* | -0.6% | 2.24µM*
Cc1cccc(CN2CCCC(C(=O)c3ccc4c(c3)OCO4)C2)n1 (configuration not stated) | 12.6µM* | 1.4% | 3.16µM*
C=C(C)Cn1c(-c2cccc([N+](=O)[O-])c2)n[nH]c1=S | -6.6%[10 µM] | -0.3% | 7.08µM*
Nc1ncnc2c1ncn2[C@@H]1O[C@H](COP(=O)(O)OP(=O)(O)OP(=O)(O)O)[C@H]2OC3(O[C@H]21)C([N+](=O)[O-])=CC(=[N+]([O-])[O-])C=C3[N+](=O)[O-] (some centres not stated) | -1.7% | 2.82µM* | 2.4%
CCC(=NC(C)c1ccccc1)c1c(O)n(C)c(=O)n(C)c1=O (configuration not stated) | 12.6µM* | 0.8% | u
CCOc1cc(OP(=S)(OC)OC)nc(CC)n1 | -6.3% | x | 17.9%
COc1ccc2c3c([nH]c2c1)C(C)=NCC3 | 3.4% | -2.6% | u
C/C1=C\[C@@H](C)C/C=C/[C@H]2[C@@H]3O[C@]3(C)[C@@H](C)[C@H]3[C@H](Cc4c[nH]c5ccccc45)NC(=O)[C@]32C(=O)/C=C/C(=O)[C@@H]1O | 11.2µM* | x | 5.62µM*
O=C(O)c1ccccc1SCC(=O)N1c2ccccc2Sc2ccccc21 | 14.1µM* | -0.8% | -12.2%
CCNCC | -3.7% | x | 6.1%
C[C@@H]1O[C@@H](OC2CC(O)C3(CO)C4C(CCC3(O)C2)C2(O)CCC(C3=CC(=O)OC3)C2(C)C[C@H]4O)[C@H](O)[C@H](O)[C@H]1O (some centres not stated) | -6.8% | 1.6%[39.9 µM] | 12.0%
Cc1cc(C(=O)Cn2nnc(-c3ccc(Cl)cc3)n2)c(C)n1-c1ccccc1 | 22.4µM* | 0.1% | u
S=C(S)N1CCCC1 | 0.316µM* | -1.6% | u
SMILES | VP16 counter | KinaseGlo FLuc | RORg inh
COc1c(C)cc(C(=O)C2CCCN(Cc3cccc(O)c3)C2)cc1C (configuration not stated) | 2.0% | x | -1.5%
COc1ccc2c(c1)[nH]c1c(C)nccc12 | u | 0.5% | 8.91µM*!
CCCCC/C=C\C/C=C\C/C=C\C/C=C\CCCC(=O)NCCCl | -21.0% | -4.0%[39.9 µM] | -42.0%
CC1=C/C(=N\NC(=S)NCCc2ccccc2)CC(C)(C)C1 | u | 2.8% | 0.501µM*
C=CCCC#N | -12.9% | x | -8.2%
CN(C)c1ccc(C(=O)N/N=C/C23CC[C@@H](O)CC2(O)CC[C@@H]2[C@@H]3CCC3(C)C(C4=CC(=O)OC4)CCC23O)cc1 (some centres not stated) | 2.0% | x | -18.4%
CNC(=S)S | -5.8% | x | -5.0%
CCCC1(CCC)C(=O)NC(=NCc2ccccc2)NC1=O | -3.2% | -1.8% | 0.7%
COc1ccc(C(=O)C2CCCN(Cc3ccccn3)C2)c(OC)c1 (configuration not stated) | -12.5% | 1.1% | 10µM*
CCC[CH2][Sn]([Cl])([Cl])[Cl] | -8.8% | x | -6.3%
CCC(=Nc1ccc2c(c1)CCC2)c1c(O)n(C2CCCCC2)c(=O)[nH]c1=O | 16.6% | -4.0% | u
COc1cc2c(c3oc4cccc(O)c4c(=O)c13)C1C=CO[C@@H]1O2 (some centres not stated) | 10µM* | x | 12.6µM*
O=C(O)C[SH+]CC(=O)O.O=C(O)C[SH+]CC(=O)O.[Cu] | x | 1.6%[7.66 µM] | x
C[C@@H]1CC[C@@H]2N(C1)C[C@H]1[C@@](O)([C@H](O)C[C@]3(O)[C@H]4CC[C@H]5[C@]6(O)O[C@]4(C[C@]13O)[C@@]5(C)CC[C@@H]6O)[C@@]2(C)O | x | -1.5%[7.66 µM] | x
Cc1ccc(C(=O)Nc2nc3ccccc3[nH]2)cc1 | 3.55µM* | x | 2.51µM*
CC(C)C(=O)c1cn(Cc2ccccc2C#N)c2ccccc12 | 7.3% | 1.1% | 1.5%
O=Cc1ccc(Cl)cc1Cl | 8.1% | x | -3.8%
Cc1cc(C)n(-c2ccc(NN=C(C#N)C#N)cc2)n1 | 10µM* | x | u
OCC(Br)(Br)Br | -5.7% | x | -5.1%
